According to the supplement of paper PMC13380429:

Test system: Vero E6 infected with SARS-CoV-2
Assay: inhibition of SARS-CoV-2 cytopathic effect; higher = more antiviral protection, active = above 15
Details: 48 h

Measured: inhibition of SARS-CoV-2 cytopathic effect

CC[C@H](C)[C@@H]([C@@H](CC(=O)N1CCC[C@H]1[C@H](OC)[C@@H](C)C(=O)N[C@@H](Cc1ccccc1)c1nccs1)OC)N(C)C(=O)[C@@H](NC(=O)[C@H](C(C)C)N(C)C)C(C)C [dolastatin-10]
inactive: 1 nM -1.47% | 8.33 nM 0.79% | 100 nM -2.31% | 833.33 nM -3% | 10000 nM 0.49%

O=C1C=Cc2cc(Br)ccc2C1=O [bonaphthone]
inactive: 1 nM -0.83% | 8.33 nM 0.78% | 100 nM -2.18% | 833.33 nM -1.56% | 10000 nM -2.53%

C[C@]12C=CC(=O)N[C@@H]1CC[C@@H]1[C@@H]2CC[C@]2(C)[C@@H](C(=O)Nc3cc(C(F)(F)F)ccc3C(F)(F)F)CC[C@@H]12 [dutasteride]
inactive: 1 nM -4.2% | 8.33 nM -3.31% | 100 nM 1.66% | 833.33 nM -2.35% | 10000 nM -7.18%

Oc1c(CN2CCCC2)cc(COCc2ccccc2)c2cccnc12
inactive: 1 nM -1.11% | 8.33 nM -0.88% | 100 nM 0.87% | 833.33 nM -0.42% | 10000 nM 2.93%

N#Cc1cccc(-c2nc(-c3cccnc3)no2)c1
inactive: 1 nM -1.62% | 8.33 nM 0.72% | 100 nM -0.15% | 833.33 nM -1.08% | 10000 nM 2.85%

O=C(O)CCCN1CCC(O[C@@H](c2ccc(Cl)cc2)c2ccccn2)CC1 [bepotastine]
inactive: 1 nM -0.92% | 8.33 nM 2.31% | 100 nM 0.31% | 833.33 nM 2.01% | 10000 nM -0.07%

N[C@@H](C(=O)N[C@@H]1C(=O)N2C(C(=O)O)=C(Cl)CS[C@H]12)c1ccccc1 [cefaclor]
inactive: 1 nM -2.43% | 8.33 nM -5.19% | 100 nM 1.55% | 833.33 nM -1.09% | 10000 nM 5.72%

O=C(O)/C=C(/CC(=O)O)C(=O)O [cis-aconitic-acid]
inactive: 1 nM 0.99% | 8.33 nM 0.49% | 100 nM -3.45% | 833.33 nM -2.25% | 10000 nM 0.81%

CC(C)Oc1cccc(CC(=O)N2CCC[C@](CC[N+]34CCC(c5ccccc5)(CC3)CC4)(c3ccc(Cl)c(Cl)c3)C2)c1
inactive: 1 nM 1.67% | 8.33 nM 0.54% | 100 nM 0.54% | 833.33 nM 4.46% | 10000 nM 1.59%

O=C(Nc1ncc(SCCN2CCCC2)s1)[C@]1(c2ccc(S(=O)(=O)C3CC3)cc2)C[C@H]1C1CCCCC1
inactive: 1 nM 1.58% | 8.33 nM -0.96% | 100 nM -2.63% | 833.33 nM -2.76% | 10000 nM -5.6%

O=C([O-])CN1CCN(CC(=O)[O-])CCN([C@H](CO)[C@H](O)CO)CCN(CC(=O)[O-])CC1.[Gd+3] (racemic) [gadobutrol]
inactive: 1 nM -1.29% | 8.33 nM 1.41% | 100 nM 0.03% | 833.33 nM 0.17% | 10000 nM 2.16%

N=C(N)NCCC[C@@H](N)C(=O)N[C@@H](CCCNC(=N)N)C(=O)N1CCC[C@H]1C(=O)N1C[C@H](O)C[C@H]1C(=O)NCC(=O)N[C@@H](Cc1cccs1)C(=O)N[C@@H](CO)C(=O)N1Cc2ccccc2C[C@@H]1C(=O)N1[C@H](C(=O)N[C@@H](CCCNC(=N)N)C(=O)O)C[C@@H]2CCCC[C@@H]21 [icatibant-acetate]
inactive: 1 nM -2.62% | 8.33 nM -4.61% | 100 nM -4.27% | 833.33 nM 2.14% | 10000 nM 1.26%

Cc1nc(Nc2ccc(F)cc2)nc(N2CCc3ccccc3C2C)c1C (stereo not given) [revaprazan]
inactive: 1 nM 0.41% | 8.33 nM 1.64% | 100 nM 2.31% | 833.33 nM 1.17% | 10000 nM 1.72%

N#CCC1(n2cc(-c3ncnc4[nH]ccc34)cn2)CN(C2CCN(C(=O)c3ccnc(C(F)(F)F)c3F)CC2)C1 [itacitinib]
inactive: 1 nM 1.05% | 8.33 nM 1.83% | 100 nM 0.96% | 833.33 nM -0.18% | 10000 nM -3.04%

C#C[C@]1(OC(C)=O)CC[C@H]2[C@@H]3CCC4=C[C@@H](OC(C)=O)CC[C@@H]4[C@H]3CC[C@@]21C [ethynodiol-diacetate]
inactive: 1 nM 1.35% | 8.33 nM 3.73% | 100 nM 2.52% | 833.33 nM -2.62% | 10000 nM -1.63%
